Reference: PubChem BioAssay (Tox21)
Results filed as inconclusive are left out. Calls of active or inactive are those of the source. Unless noted, calls follow the shape of the dose curve; as a rule, active = well fitted curve in the direction sought with a large enough effect in the repeat runs; inconclusive = weak or mixed curves; inactive = no such curve, though single readings can be large; an effect the other way counts as inactive or inconclusive.

Experiments:
[1] = qHTS assay to identify small molecule antagonists of the thyroid receptor (TR) signaling pathway - cell viability counter screen (AID 743064); also: nearly all actives have a fitted effect of over 50% in size
Procedure, shortened: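 Fluorescence from CellTiter-Fluor, added after 23.5 h exposure at 37 °C, reported viability of GH3.TRE-Luc cells co-treated with compound and 1 nM T3. Measured in the same wells as the luciferase TR readout.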

[2] = qHTS assay to identify small molecule antagonists of the thyroid receptor (TR) signaling pathway (AID 743065); also: series mostly up to about 70 µM; nearly all actives have a fitted effect of over 55% in size
Procedure, shortened: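 Antagonism measured as loss of luciferase signal in GH3 cells stably carrying a TRE-luciferase reporter, co-treated with compound and T3 (1 nM final) for 23.5 h at 37 C. Viability was read in the same well by CellTiter-Fluor.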

[3] = test system: thyroid hormone receptor (rat, GH3 cells); experiment: qHTS assay to identify small molecule agonists of the thyroid receptor (TR) signaling pathway (AID 743066; calls by dose curve)
[4] = qHTS assay to identify small molecule antagonists of the estrogen receptor alpha (ER-alpha) signaling pathway - cell viability counter screen (AID 743074; calls by dose curve;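 also: HEK293 cells carrying ER-alpha-UAS-bla reporter stimulated with 17beta-estradiol; nearly all actives have a fitted effect of over 45% in size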)
[5] = qHTS assay to identify small molecule antagonists of the estrogen receptor alpha (ER-alpha) signaling pathway using the BG1 cell line - cell viability counter screen (AID 743081);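 also: compound given together with 17beta-estradiol as the ER stimulus; series mostly up to about 70 µM; nearly all actives have a fitted effect of over 45% in size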
[6] = molecular target: Aromatase (Homo sapiens) (UniProt P11511); experiment: qHTS assay to identify aromatase inhibitors (AID 743083); also: series mostly up to about 70 µM; nearly all actives have a fitted effect of over 55% in size
[7] = qHTS assay to identify aromatase inhibitors - cell viability counter screen (AID 743084);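 also: cells stimulated with testosterone during compound exposure; nearly all actives have a fitted effect of over 55% in size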
[8] = molecular target: Aryl hydrocarbon receptor (Homo sapiens) (UniProt P35869); experiment: qHTS assay to identify small molecule that activate the aryl hydrocarbon receptor (AhR) signaling pathway (AID 743085);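 also: HG2L7.5c1 human HepG2 liver cells with stably integrated DRE-driven firefly reporter; series mostly up to about 70 µM; nearly all actives have a fitted effect of over 15% in size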
Procedure, shortened: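 Cell line HG2L7.5c1 (human hepatoma, 20× DRE-luc). Plated, 5 h 37C, compound/DMSO added, 24 h 37C. CellTiter-Fluor 30 min 37C → fluorescence; then ONE-Glo 30 min RT → luminescence.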

[9] = qHTS assay to identify small molecule that activate the aryl hydrocarbon receptor (AhR) signaling pathway - cell viability counter screen (AID 743086);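 also: HepG2 liver cells carrying the AhR DRE luciferase reporter; series mostly up to about 70 µM; nearly all actives have a fitted effect of over 45% in size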
Procedure, shortened: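 Cytotoxicity counter screen: CellTiter-Fluor signal (30 min, 37 C) in 4000 HepG2 cells/well carrying the DRE-luciferase reporter, following 24 h compound exposure at 37 C.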

[10] = qHTS assay for small molecule agonists of the antioxidant response element (ARE) signaling pathway - cell viability counter screen (AID 743203; calls by dose curve; also: nearly all actives have a fitted effect of over 55% in size)
Procedure, shortened: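 Measured in the same wells as the beta-lactamase ARE reporter, this read-out is CellTiter-Glo luminescence from HepG2 ARE-bla cells given compounds for 16 hrs.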

[11] = qHTS assay for small molecule activators of the heat shock response signaling pathway - cell viability counter screen (AID 743209); also: nearly all actives have a fitted effect of over 50% in size
Procedure, shortened: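 Same-well multiplex: after 2.5 h room-temperature incubation with LiveBLAzer B/G substrate and fluorescence reading, CellTiter-Glo reagent was added to HSE-bla HeLa cells that had received compound for 5 h at 37 C; luminescence read after 30 min.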

[12] = qHTS assay for small molecule activators of the heat shock response signaling pathway (AID 743210; active = well fitted activation curve with a large enough effect in the signal ratio in the repeat runs, with a control signal flat, not every such curve was filed as active; the % refers to the signal ratio; also: series mostly up to about 63 µM)
Procedure, shortened: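 Compound exposure lasted 5 h at 37 C in HeLa cells carrying a heat-shock-element-driven beta-lactamase reporter. Read-out: fluorescence intensity after 2.5 h room-temperature loading with LiveBLAzer B/G FRET substrate.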

[13] = molecular target: Peroxisome proliferator-activated receptor gamma (Homo sapiens) (UniProt P37231); experiment: qHTS assay to identify small molecule agonists of the peroxisome proliferator-activated receptor gamma (PPARg) signaling pathway (AID 743094; active = well fitted activation curve with a large enough effect in the signal ratio in the repeat runs, not every such curve was filed as active; the % refers to the signal ratio)
Procedure, shortened: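 Cell-based bla reporter, HEK293H background, PPARg-driven UAS. Pre-incubation 5 h, 37C, 5% CO2. Compound 17 h, 37C. Substrate 1 h RT; fluorescence.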

[14] = molecular target: Peroxisome proliferator-activated receptor gamma (Homo sapiens) (UniProt P37231); experiment: qHTS assay to identify small molecule antagonists of the peroxisome proliferator-activated receptor gamma (PPARg) signaling pathway (AID 743191; calls by dose curve; also: series mostly up to about 63 µM; nearly all actives have a fitted effect of over 30% in size)
Procedure, shortened: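 Beta-lactamase reporter under UAS control in HEK293H PPARg-bla cells; compound treatment 17 h at 37C. Read-out: fluorescence intensity after 1 h room-temperature incubation with LiveBLAzer B/G FRET substrate.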

[15] = qHTS assay to identify small molecule antagonists of the peroxisome proliferator-activated receptor gamma (PPARg) signaling pathway - cell viability counter screen (AID 743194); also: nearly all actives have a fitted effect of over 55% in size
Procedure, shortened: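 Viability was measured as CellTiter-Glo luminescence in GeneBLAzer PPARg UAS-bla HEK293H cells. These cells had been exposed 17 h at 37 C to compounds together with rosiglitazone at 50 nM final, with the beta-lactamase readout taken in the same wells.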

[16] = qHTS assay for small molecule agonists of the antioxidant response element (ARE) signaling pathway (AID 743202; active = well fitted activation curve with a large enough effect in the signal ratio in the repeat runs, not every such curve was filed as active; the % refers to the signal ratio)
Procedure, shortened: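 After 16 hours of compound treatment at 37 C, HepG2 cells with a stably integrated ARE-driven beta-lactamase reporter were loaded 2 hours at room temperature with LiveBLAzer B/G FRET substrate and fluorescence intensity measured.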

[17] = molecular target: Estrogen receptor (Homo sapiens) (UniProt P03372); experiment: qHTS assay to identify small molecule antagonists of the estrogen receptor alpha (ER-alpha) signaling pathway (AID 743069; active = well fitted curve in the direction sought with a large enough effect in the signal ratio in the repeat runs, not every such curve was filed as active; the % refers to the signal ratio)
Procedure, shortened: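 Antagonist mode: compounds in DMSO were co-added with 17beta-estradiol to ER-alpha-bla HEK293 cells (2% charcoal-stripped serum) and left 18 h at 37C. Reporter inhibition was measured as FRET fluorescence after 2 h LiveBLAzer substrate at room temperature.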

[18] = molecular target: Estrogen receptor (Homo sapiens) (UniProt P03372); experiment: qHTS assay to identify small molecule agonists of the estrogen receptor alpha (ER-alpha) signaling pathway (AID 743075; calls by dose curve;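 also: HEK293 GripTite cells with ER-alpha and UAS-driven beta-lactamase reporter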)
[19] = qHTS assay to identify small molecule antagonists of the estrogen receptor alpha (ER-alpha) signaling pathway using the BG1 cell line (AID 743080; calls by dose curve;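 also: BG1 cells stimulated with 17beta-estradiol alongside compound; series mostly up to about 70 µM; nearly all actives have a fitted effect of over 25% in size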)
Procedure, shortened: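 After 5 days in phenol-red-free 10% charcoal-stripped FBS medium, BG1-Luc-4E2 cells were seeded, left 24 h at 37 C, co-treated with compounds and 17beta-estradiol for 21.5 h, then assayed for viability and luciferase.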

[20] = molecular target: Estrogen receptor (Homo sapiens) (UniProt P03372); experiment: qHTS assay to identify small molecule agonists of the estrogen receptor alpha (ER-alpha) signaling pathway using the BG1 cell line (AID 743079); also: nearly all actives have a fitted effect of over 20% in size

Measured: Potency

Estrogen receptor (Homo sapiens), sequence (P03372 whole entry, looked up): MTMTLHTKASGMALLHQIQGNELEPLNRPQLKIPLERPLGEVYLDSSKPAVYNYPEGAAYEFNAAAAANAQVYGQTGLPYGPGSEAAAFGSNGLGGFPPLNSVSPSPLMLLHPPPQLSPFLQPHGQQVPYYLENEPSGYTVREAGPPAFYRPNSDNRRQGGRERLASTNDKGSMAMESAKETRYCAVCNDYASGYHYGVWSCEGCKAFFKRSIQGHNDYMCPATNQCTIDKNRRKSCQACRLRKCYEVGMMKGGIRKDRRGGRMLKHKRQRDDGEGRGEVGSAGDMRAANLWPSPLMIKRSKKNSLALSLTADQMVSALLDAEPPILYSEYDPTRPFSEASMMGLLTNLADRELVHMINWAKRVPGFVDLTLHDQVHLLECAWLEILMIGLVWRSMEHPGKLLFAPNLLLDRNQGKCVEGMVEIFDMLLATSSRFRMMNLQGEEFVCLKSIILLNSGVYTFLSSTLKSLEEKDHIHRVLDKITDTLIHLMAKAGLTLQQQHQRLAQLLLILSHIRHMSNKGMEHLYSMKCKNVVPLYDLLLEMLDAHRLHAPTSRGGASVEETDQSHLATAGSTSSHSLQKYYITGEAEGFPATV
Aryl hydrocarbon receptor (Homo sapiens), sequence (P35869 whole entry, looked up): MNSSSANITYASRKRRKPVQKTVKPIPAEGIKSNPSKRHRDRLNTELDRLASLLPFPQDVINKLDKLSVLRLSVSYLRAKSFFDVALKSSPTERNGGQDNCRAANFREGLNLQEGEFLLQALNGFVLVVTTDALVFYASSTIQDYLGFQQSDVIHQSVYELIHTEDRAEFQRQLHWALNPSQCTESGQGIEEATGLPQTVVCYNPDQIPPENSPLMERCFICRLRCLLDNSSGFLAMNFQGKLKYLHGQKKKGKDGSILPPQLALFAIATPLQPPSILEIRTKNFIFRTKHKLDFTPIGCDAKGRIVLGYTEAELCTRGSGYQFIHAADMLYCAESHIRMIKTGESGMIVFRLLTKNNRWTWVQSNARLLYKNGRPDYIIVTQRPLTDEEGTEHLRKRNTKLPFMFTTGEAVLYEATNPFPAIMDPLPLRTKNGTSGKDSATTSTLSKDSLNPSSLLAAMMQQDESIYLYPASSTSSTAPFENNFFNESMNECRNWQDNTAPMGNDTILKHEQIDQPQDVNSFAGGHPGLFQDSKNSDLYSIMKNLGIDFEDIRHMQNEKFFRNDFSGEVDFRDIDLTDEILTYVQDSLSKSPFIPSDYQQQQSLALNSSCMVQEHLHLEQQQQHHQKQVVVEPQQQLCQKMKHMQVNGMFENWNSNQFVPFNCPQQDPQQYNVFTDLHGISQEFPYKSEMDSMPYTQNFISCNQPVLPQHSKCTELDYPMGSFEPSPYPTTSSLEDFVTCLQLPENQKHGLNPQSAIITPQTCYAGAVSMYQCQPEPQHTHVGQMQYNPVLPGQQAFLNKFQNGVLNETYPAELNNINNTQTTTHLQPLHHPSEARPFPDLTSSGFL
Aromatase (Homo sapiens), sequence (P11511 whole entry, looked up): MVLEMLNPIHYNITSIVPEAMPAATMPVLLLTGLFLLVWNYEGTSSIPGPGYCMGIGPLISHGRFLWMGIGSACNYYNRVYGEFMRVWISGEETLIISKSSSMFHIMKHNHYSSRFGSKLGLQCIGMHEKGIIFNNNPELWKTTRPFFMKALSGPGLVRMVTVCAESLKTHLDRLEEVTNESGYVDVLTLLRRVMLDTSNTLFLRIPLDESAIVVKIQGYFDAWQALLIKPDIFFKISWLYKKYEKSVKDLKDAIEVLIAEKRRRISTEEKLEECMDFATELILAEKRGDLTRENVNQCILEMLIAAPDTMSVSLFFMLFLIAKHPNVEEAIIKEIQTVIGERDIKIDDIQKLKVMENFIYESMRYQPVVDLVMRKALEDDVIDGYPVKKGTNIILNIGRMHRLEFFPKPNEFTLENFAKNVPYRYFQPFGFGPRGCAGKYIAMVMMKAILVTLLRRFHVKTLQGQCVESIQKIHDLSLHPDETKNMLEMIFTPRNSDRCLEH
Peroxisome proliferator-activated receptor gamma (Homo sapiens), sequence (P37231 whole entry, looked up): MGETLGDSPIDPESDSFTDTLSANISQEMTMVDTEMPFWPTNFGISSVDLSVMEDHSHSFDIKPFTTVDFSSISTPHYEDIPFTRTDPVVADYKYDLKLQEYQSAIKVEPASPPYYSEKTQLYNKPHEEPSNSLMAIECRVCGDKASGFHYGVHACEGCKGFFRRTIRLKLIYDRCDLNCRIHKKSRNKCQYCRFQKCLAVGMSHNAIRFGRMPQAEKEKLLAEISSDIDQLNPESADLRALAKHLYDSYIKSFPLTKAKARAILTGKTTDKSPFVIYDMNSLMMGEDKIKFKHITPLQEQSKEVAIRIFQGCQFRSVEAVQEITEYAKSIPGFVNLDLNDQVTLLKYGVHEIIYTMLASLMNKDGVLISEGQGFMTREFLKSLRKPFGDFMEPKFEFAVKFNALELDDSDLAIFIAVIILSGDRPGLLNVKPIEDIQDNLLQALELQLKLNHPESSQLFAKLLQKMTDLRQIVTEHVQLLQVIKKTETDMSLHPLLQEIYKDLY

CCCCOCCOCCOCCCC
not listed: [13] | [14] | [15] | [16] | [17] | [18] | [19] | [20]
inactive: all other assays above

N=C(N)c1ccccc1
not listed: [17] | [18] | [19] | [20]
inactive: all other assays above

NC(=O)c1ccc(N)cc1
not listed: [4] | [8] | [20]
inactive: all other assays above

COC(=O)c1cc(C(=O)OC)cc(S(=O)(=O)O)c1
not listed: [11] | [16] | [17] | [18] | [19] | [20]
inactive: all other assays above

C[C@H]1C[C@@H](O)CC(C)(C)C1
not listed: [12] | [17] | [18] | [19] | [20]
inactive: all other assays above

Cc1c(O)cccc1O
not listed: [8] | [17]
inactive: all other assays above

CC(C)OC(=O)c1ccccc1
not listed: [4] | [13] | [14] | [16]
inactive: all other assays above

Cn1cc(S(C)=O)c(=O)c2ccc(F)cc21 (configuration not stated)
not listed: [4] | [5] | [11] | [16]
inactive: all other assays above

FC(F)OC(Cl)C(F)(F)F (configuration not stated)
not listed: [15] | [16] | [17] | [18] | [19] | [20]
inactive: all other assays above

CN1CCCC1
not listed: [4] | [8] | [15]
inactive: all other assays above

CCN1CCC[C@H]1CNC(=O)c1cc(S(N)(=O)=O)ccc1OC
not listed: [17] | [18] | [19] | [20]
inactive: all other assays above

CCOC(=O)c1ccc(C)cc1
not listed: [4] | [14]
inactive: all other assays above

C=CCOCC(CC)(CO)COCC=C
inactive: [1] | [2] | [3] | [5] | [9] | [15] | [16] | [10] | [11] | [12]

COc1ccc2c(c1)c(CC(=O)OCC(=O)O)c(C)n2C(=O)c1ccc(Cl)cc1
not listed: [5] | [13] | [14] | [17] | [18] | [19] | [20]
inactive: all other assays above
